This is an account of results in PMC5540273 (PLoS ONE, 2017).

Each structure is given as a SMILES string.
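Further: KINOMEscan kinase panel screen.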

The first assay relates to PRKD3. Particulars: concentration: 1 μM,replicates: in singlicate; n = 1.
For `Cn1ccc2ncnc(Oc3ccc(NC(=O)Nc4ccnc(C(F)(F)F)c4)c(Cl)c3)c21`, the “%Inh” value stood at 0%.

Consider `Cc1ccc(CC(=O)N2CCc3cc(-c4cn(C)c5ncnc(N)c45)ccc32)cc1` [GSK2634758], for which the “%Inh” value is 0%.

On to `CS(=O)(=O)c1cccc(CNc2nc(Nc3ccc4c(c3)[C@@H]3C[C@@H]4CNC3=O)ncc2C(F)(F)F)c1`, for which the “%Inh” value amounted to 22%.

With `CNC(=O)c1ccccc1Nc1nc(Nc2cccc(CS(C)(=O)=O)c2)ncc1C.O=CO` [GSK1520489], the “%Inh” value was 13%.

`Cn1ccc2ncnc(Oc3ccc(NC(=O)Nc4cccc(C(F)(F)F)c4)c(Cl)c3)c21`: the “%Inh” value was 9%.

As to `CN1CCN(CCNc2nc3cc(Oc4ccc(NC(=O)Nc5cc(C(F)(F)F)ccc5F)cc4)ccc3[nH]2)CC1.Cl.Cl` [GW768504], the “%Inh” value came to 0%.

As to `O=C(NCC1CC1)c1ccc(-c2cc(C(=O)NC3CC3)ccc2F)cc1` [GW810445], the “%Inh” value is listed as 0%.

With `N#Cc1cccc(C(=O)NC2CCN(c3ccnc(Nc4ccc(F)cc4)n3)C2)c1` (centres unmarked) [GSK1379708], the “%Inh” value is given as 0%.

For `FC(F)(F)c1cc(Br)cc(Nc2nccc(-c3cnn4ncccc34)n2)c1` [GW810578], the “%Inh” value is on record as 0%.

On to `Cc1ccn2nc(-c3ccc(F)cc3)c(-c3ccncc3)c2c1.Cl` [GW457859], for which the “%Inh” value was 30%.

For `C[C@@H](Oc1cc(-n2cnc3cc(-c4cnn(C)c4)ccc32)sc1C(N)=O)c1ccccc1Cl` [GSK580432], the “%Inh” value is 0%.

As to `Cn1ccc2ncnc(Oc3ccc(NC(=O)Nc4cncc(C(F)(F)F)c4)c(Cl)c3)c21`, the “%Inh” value amounted to 0%.

As to `CS(=O)(=O)Nc1ccc(-c2ccnc3[nH]ccc23)cc1` [GSK993273], the “%Inh” value is on record as 0%.

On to `O=C(Nc1n[nH]c2cc(-c3ccco3)ccc12)C1CC1` [SB-737447], for which the “%Inh” value is on record as 0%.

For `OCCn1cc(-c2cnc3nnn(Cc4ccc5ncccc5c4)c3n2)cn1`, the “%Inh” value is listed as 0%.

`Cc1ccc(Nc2ccnc(Nc3ccc4c(c3)CS(=O)(=O)C4)n2)cc1O.Cl` [GW579362]: the “%Inh” value is listed as 87%.

In the case of `Cn1ccc2ncnc(Oc3ccc(NC(=O)Nc4cccc(C(F)(F)F)c4)c(F)c3)c21`, the “%Inh” value was found to be 0%.

As to `CCOC(=O)N1CCC(n2cnc(-c3ccc(F)cc3)c2-c2ccnc(N)n2)CC1` [SB-219952], the “%Inh” value amounted to 0%.

Regarding `CCn1c(-c2nonc2N)nc2cncc(Br)c21` [SB-738004], the “%Inh” value came to 0%.

For the molecule `Cl.c1ccc(Oc2ccc(Nc3ccnc4cc(-c5ccc(CN6CCNCC6)o5)ccc34)cc2)nc1` [GW567142], the “%Inh” value worked out at 19%.

On to `COc1cccc(C2=C(Nc3cccc(Cl)c3)C(=O)NC2=O)c1` [SB-341556], for which the “%Inh” value amounted to 6%.

Consider `CS(=O)c1ccc(-c2coc3ccc(-c4n[nH]c(=O)o4)cc23)cc1` (centres unmarked), for which the “%Inh” value is listed as 0%.

For the molecule `COC(=O)Nc1nc2cc(Oc3ccc(NC(=O)Nc4cc(C(F)(F)F)ccc4Cl)cc3)ccc2[nH]1.Cl` [GW697465], the “%Inh” value stood at 9%.

Regarding `Cn1cc(-c2cccc3c(N)c(C(N)=O)nnc23)cn1`, the “%Inh” value came out at 21%.

As to `C[C@@H]1CCN(C(=O)N2CCCC2)C[C@@H]1N(C)c1ncnc2[nH]ccc12`, the “%Inh” value is on record as 26%.

Take `Cc1ccc2c(-c3ccnc(Nc4ccc(C(F)(F)F)cc4)n3)cnn2n1` [GW819776]: the “%Inh” value is on record as 0%.

For the molecule `C[C@@H](Oc1cc(-n2cnc3cc(-c4ccncc4)ccc32)sc1C(N)=O)c1ccccc1Cl` [GSK479719], the “%Inh” value is 16%.

For the molecule `CCNCC(Cc1ccccc1)NC(=O)c1cc(Br)c(-c2ccnc3[nH]ccc23)s1.Cl.Cl` (centres unmarked) [GSK1383280], the “%Inh” value amounted to 73%.

As for `Cc1nnc(-c2ccc3occ(-c4ccc(S(C)=O)cc4)c3n2)o1` (centres unmarked), the “%Inh” value is listed as 0%.

As to `COc1cc2nccc(Nc3ccc(Oc4ccccc4)cc3)c2cc1OC.Cl` [GI261656], the “%Inh” value is listed as 6%.

`COc1cccc(OC)c1C(=O)Nc1cccc(-c2nn3ccccc3c2-c2ccnc(Nc3cccc(F)c3)n2)c1` [GSK361065]: the “%Inh” value is reported as 2%.

Turning to `COc1cc(Nc2nccc(N3CCC(NC(=O)c4cccc(C#N)c4)C3)n2)cc(OC)c1OC` (centres unmarked) [GSK1379751], the “%Inh” value came out at 0%.

Consider `O=C(Nc1cccc(C(F)(F)F)c1)c1cccc(Oc2ccc3nccn3n2)c1`, for which the “%Inh” value turned out to be 0%.

Regarding `CC(C)c1nc(-c2cccc(NS(=O)(=O)c3ccccc3)c2)c(-c2ccnc(Nc3ccc4c(c3)CN(C)CC4)n2)s1` [GSK1649598], the “%Inh” value is listed as 100%.

In the case of `CN1CCN(CCCNc2nccc(-c3c(-c4ccc(F)cc4)nn4cc(C(N)=O)ccc34)n2)CC1` [GW622475], the “%Inh” value was 89%.

As for `CC(=O)c1c(-c2ccncc2)[nH]c(-c2ccncc2)c1C` [GW493036], the “%Inh” value came out at 100%.

In the case of `COC(=O)c1cccc(NC(=O)NC2CCN(c3ccnc(NCc4ccc(F)cc4)n3)CC2)c1` [GSK1379860], the “%Inh” value is 25%.

A further assay has as its system PRKG1. The conditions noted are these: concentration: 1 μM,replicates: in singlicate; n = 1.
Take `Cn1ccc2ncnc(Oc3ccc(NC(=O)Nc4ccnc(C(F)(F)F)c4)c(Cl)c3)c21`: the “%Inh” value turned out to be 0%.

As to `Cc1ccc(CC(=O)N2CCc3cc(-c4cn(C)c5ncnc(N)c45)ccc32)cc1` [GSK2634758], the “%Inh” value was 4%.

On to `CS(=O)(=O)c1cccc(CNc2nc(Nc3ccc4c(c3)[C@@H]3C[C@@H]4CNC3=O)ncc2C(F)(F)F)c1`, for which the “%Inh” value came to 0%.

On to `CNC(=O)c1ccccc1Nc1nc(Nc2cccc(CS(C)(=O)=O)c2)ncc1C.O=CO` [GSK1520489], for which the “%Inh” value is 0%.

Regarding `Cn1ccc2ncnc(Oc3ccc(NC(=O)Nc4cccc(C(F)(F)F)c4)c(Cl)c3)c21`, the “%Inh” value stood at 0%.

For the molecule `CN1CCN(CCNc2nc3cc(Oc4ccc(NC(=O)Nc5cc(C(F)(F)F)ccc5F)cc4)ccc3[nH]2)CC1.Cl.Cl` [GW768504], the “%Inh” value is recorded as 2%.

Consider `O=C(NCC1CC1)c1ccc(-c2cc(C(=O)NC3CC3)ccc2F)cc1` [GW810445], for which the “%Inh” value is listed as 0%.

Take `N#Cc1cccc(C(=O)NC2CCN(c3ccnc(Nc4ccc(F)cc4)n3)C2)c1` (centres unmarked) [GSK1379708]: the “%Inh” value is 1%.

As to `FC(F)(F)c1cc(Br)cc(Nc2nccc(-c3cnn4ncccc34)n2)c1` [GW810578], the “%Inh” value came to 25%.

As to `Cc1ccn2nc(-c3ccc(F)cc3)c(-c3ccncc3)c2c1.Cl` [GW457859], the “%Inh” value worked out at 0%.

As to `C[C@@H](Oc1cc(-n2cnc3cc(-c4cnn(C)c4)ccc32)sc1C(N)=O)c1ccccc1Cl` [GSK580432], the “%Inh” value was found to be 17%.

As to `Cn1ccc2ncnc(Oc3ccc(NC(=O)Nc4cncc(C(F)(F)F)c4)c(Cl)c3)c21`, the “%Inh” value was 0%.

On to `CS(=O)(=O)Nc1ccc(-c2ccnc3[nH]ccc23)cc1` [GSK993273], for which the “%Inh” value amounted to 77%.

As to `O=C(Nc1n[nH]c2cc(-c3ccco3)ccc12)C1CC1` [SB-737447], the “%Inh” value amounted to 0%.

In the case of `OCCn1cc(-c2cnc3nnn(Cc4ccc5ncccc5c4)c3n2)cn1`, the “%Inh” value is listed as 0%.

For the molecule `Cc1ccc(Nc2ccnc(Nc3ccc4c(c3)CS(=O)(=O)C4)n2)cc1O.Cl` [GW579362], the “%Inh” value is on record as 0%.

Consider `Cn1ccc2ncnc(Oc3ccc(NC(=O)Nc4cccc(C(F)(F)F)c4)c(F)c3)c21`, for which the “%Inh” value is 18%.

Take `CCOC(=O)N1CCC(n2cnc(-c3ccc(F)cc3)c2-c2ccnc(N)n2)CC1` [SB-219952]: the “%Inh” value is 40%.

In the case of `CCn1c(-c2nonc2N)nc2cncc(Br)c21` [SB-738004], the “%Inh” value is recorded as 0%.

Regarding `Cl.c1ccc(Oc2ccc(Nc3ccnc4cc(-c5ccc(CN6CCNCC6)o5)ccc34)cc2)nc1` [GW567142], the “%Inh” value is reported as 0%.

Turning to `COc1cccc(C2=C(Nc3cccc(Cl)c3)C(=O)NC2=O)c1` [SB-341556], the “%Inh” value is reported as 0%.

Regarding `CS(=O)c1ccc(-c2coc3ccc(-c4n[nH]c(=O)o4)cc23)cc1` (centres unmarked), the “%Inh” value was found to be 4%.

As for `COC(=O)Nc1nc2cc(Oc3ccc(NC(=O)Nc4cc(C(F)(F)F)ccc4Cl)cc3)ccc2[nH]1.Cl` [GW697465], the “%Inh” value is 2%.

As to `Cn1cc(-c2cccc3c(N)c(C(N)=O)nnc23)cn1`, the “%Inh” value is reported as 39%.

In the case of `C[C@@H]1CCN(C(=O)N2CCCC2)C[C@@H]1N(C)c1ncnc2[nH]ccc12`, the “%Inh” value was found to be 29%.

Take `Cc1ccc2c(-c3ccnc(Nc4ccc(C(F)(F)F)cc4)n3)cnn2n1` [GW819776]: the “%Inh” value was 8%.

`C[C@@H](Oc1cc(-n2cnc3cc(-c4ccncc4)ccc32)sc1C(N)=O)c1ccccc1Cl` [GSK479719]: the “%Inh” value is recorded as 3%.

Take `CCNCC(Cc1ccccc1)NC(=O)c1cc(Br)c(-c2ccnc3[nH]ccc23)s1.Cl.Cl` (centres unmarked) [GSK1383280]: the “%Inh” value was 99%.

Consider `Cc1nnc(-c2ccc3occ(-c4ccc(S(C)=O)cc4)c3n2)o1` (centres unmarked), for which the “%Inh” value is reported as 0%.

As to `COc1cc2nccc(Nc3ccc(Oc4ccccc4)cc3)c2cc1OC.Cl` [GI261656], the “%Inh” value worked out at 0%.

Regarding `COc1cccc(OC)c1C(=O)Nc1cccc(-c2nn3ccccc3c2-c2ccnc(Nc3cccc(F)c3)n2)c1` [GSK361065], the “%Inh” value turned out to be 11%.

As to `COc1cc(Nc2nccc(N3CCC(NC(=O)c4cccc(C#N)c4)C3)n2)cc(OC)c1OC` (centres unmarked) [GSK1379751], the “%Inh” value amounted to 0%.

As to `O=C(Nc1cccc(C(F)(F)F)c1)c1cccc(Oc2ccc3nccn3n2)c1`, the “%Inh” value is 19%.

`CC(C)c1nc(-c2cccc(NS(=O)(=O)c3ccccc3)c2)c(-c2ccnc(Nc3ccc4c(c3)CN(C)CC4)n2)s1` [GSK1649598]: the “%Inh” value was 0%.

As to `CN1CCN(CCCNc2nccc(-c3c(-c4ccc(F)cc4)nn4cc(C(N)=O)ccc34)n2)CC1` [GW622475], the “%Inh” value is on record as 6%.

As for `CC(=O)c1c(-c2ccncc2)[nH]c(-c2ccncc2)c1C` [GW493036], the “%Inh” value worked out at 75%.

Turning to `COC(=O)c1cccc(NC(=O)NC2CCN(c3ccnc(NCc4ccc(F)cc4)n3)CC2)c1` [GSK1379860], the “%Inh” value was 0%.
